Three compounds from PubChem BioAssay (EPA / NIEHS) can be followed below.

Results filed as inconclusive are left out. The source made the active and inactive calls. Rule for the calls, unless noted: active = hit-call score of the fitted dose curve at least 0.9, where 1 is the maximum; inactive = score below 0.9.

Read-out in test [1]: Pyruvate Dehydrogenase Kinase 4 (PDK4), PDK4 (gene 5166)
In words: LTEA_HepaRG_PDK4: Life Technologies and Expression Analysis (LTEA) Assay for Pyruvate Dehydrogenase Kinase 4 (PDK4) using HepaRG (AID 2283525). To be noted: mRNA level, 48 h; actives raise or lower the signal. The procedure, abridged:
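In this multiplexed human HepaRG expression assay, cells are treated 48 h with test chemicals across an eight-point range starting at 100 uM. PDK4 mRNA changes, normalized to ACTB/GAPDH/POLR2A, are fitted in both directions relative to vehicle.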

Read-out in test [2]: NAD(P)H dehydrogenase [quinone] 1 (NQO1), NQO1 (gene 1728)
In words: LTEA_HepaRG_NQO1: Life Technologies and Expression Analysis (LTEA) Assay for NAD(P)H dehydrogenase [quinone] 1 (NQO1) using HepaRG (AID 2283526). The settings on record: mRNA level, 48 h; actives raise or lower the signal. The procedure, abridged:
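Differentiated HepaRG cells, plated 48 h and then switched to serum-free induction medium, were exposed in duplicate for 48 h to 8-point half-log concentrations up to 100 uM in 0.5% DMSO. mRNA measured by qRT-PCR, normalized to ACTB, GAPDH, POLR2A; bidirectional fit versus DMSO.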

Read-out in test [3]: Nuclear factor erythroid 2-related factor 2 (Homo sapiens) (UniProt Q16236)
In words: LTEA_HepaRG_NFE2L2: Life Technologies and Expression Analysis (LTEA) Assay for Nuclear factor erythroid 2-related factor 2 (NFE2L2) Transcription Factor using HepaRG (AID 2283527).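 For outcome: TaqMan qRT-PCR transcript level normalised to ACTB GAPDH and POLR2A housekeeping genes.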 To be noted: mRNA level, 48 h; actives raise or lower the signal. The procedure, abridged: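 Transcript level of NFE2L2 is the read-out, measured by microfluidic TaqMan qRT-PCR and normalized to three housekeeping genes. Human HepaRG cultures received test chemical for 48 h at up to 100 uM in half-log steps. Gain or loss of signal is fitted relative to 0.5% DMSO.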

Read-out in test [4]: succinate dehydrogenase complex iron sulfur subunit B (SDHB), SDHB (gene 6390)
In words: LTEA_HepaRG_SDHB: Life Technologies and Expression Analysis (LTEA) Assay for succinate dehydrogenase complex iron sulfur subunit B (SDHB) using HepaRG (AID 2283528). To be noted: mRNA level, 48 h; actives raise or lower the signal. The procedure, abridged:
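HepaRG, 48 h exposure, 8-pt half-log series from 100 uM in 0.5% DMSO, duplicates. Readout: SDHB mRNA by Fluidigm qRT-PCR vs housekeeping genes; bidirectional fit relative to DMSO.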

Read-out in test [5]: Signal transducer and activator of transcription 3 (Homo sapiens) (UniProt P40763)
In words: LTEA_HepaRG_STAT3: Life Technologies and Expression Analysis (LTEA) Assay for Signal transducer and activator of transcription (STAT3) using HepaRG (AID 2283529). To be noted: mRNA level, 48 h; actives raise or lower the signal. An outline of the steps: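 Read-out is STAT3 mRNA level by qRT-PCR, normalized to three housekeeping genes, in human HepaRG liver cells treated for 48 h. Concentrations ran from 100 uM downward in half-log steps; curves were fitted for gain or loss relative to 0.5% DMSO.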

Read-out in test [6]: solute carrier (SLCO1B1), SLCO1B1 (gene 10599)
In words: LTEA_HepaRG_SLCO1B1: Life Technologies and Expression Analysis (LTEA) Assay for solute carrier (SLCO1B1) using HepaRG (AID 2283530). The settings on record: mRNA level, 48 h; actives raise or lower the signal. The procedure, abridged:
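Human HepaRG cultures treated for 48 h with an eight-concentration half-log series topping at 100 uM; SLCO1B1 measured by qRT-PCR and fitted bidirectionally relative to DMSO.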

Read-out in test [7]: sulfotransferase 2A1 (SULT2A1), SULT2A1 (gene 6822)
In words: LTEA_HepaRG_SULT2A1: Life Technologies and Expression Analysis (LTEA) Assay for sulfotransferase 2A1 (SULT2A1) using HepaRG (AID 2283531). To be noted: mRNA level, 48 h; actives raise or lower the signal. An outline of the steps: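 Gene-expression endpoint in a human liver cell line: SULT2A1 mRNA change after 48 h chemical treatment, curves fitted in both directions relative to 0.5% DMSO vehicle. Concentrations spanned eight half-log steps from 100 uM.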

Read-out in test [8]: Transforming Growth Factor (TGFA), TGFA (gene 7039)
In words: LTEA_HepaRG_TGFA: Life Technologies and Expression Analysis (LTEA) Assay for Transforming Growth Factor (TGFA) using HepaRG (AID 2283532). The settings on record: mRNA level, 48 h; actives raise or lower the signal. The procedure, abridged:
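HepaRG (human liver line), 48 h exposure, 8 conc. half-log down from 100 uM, 0.5% DMSO vehicle, duplicates; serum-free induction medium. TGFA mRNA by TaqMan qRT-PCR, ACTB/GAPDH/POLR2A normalization; gain/loss fit vs DMSO.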

Read-out in test [9]: Transforming Growth Factor (TGFB1), TGFB1 (gene 7040)
In words: LTEA_HepaRG_TGFB1: Life Technologies and Expression Analysis (LTEA) Assay for Transforming Growth Factor (TGFB1) Transporter using HepaRG (AID 2283533). To be noted: mRNA level, 48 h; actives raise or lower the signal. An outline of the steps: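 Eight-point concentration-response (max 100 uM, half-log) in HepaRG under serum-free induction conditions, 48 h. TGFB1 mRNA by qRT-PCR, housekeeping-normalized.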

Read-out in the next test: TIMP1, TIMP1 (gene 7076)
In words: LTEA_HepaRG_TIMP1: Life Technologies and Expression Analysis (LTEA) Assay for TIMP1 using HepaRG (AID 2283534). The settings on record: mRNA level, 48 h; actives raise or lower the signal. The procedure, abridged: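 TIMP1 induction or repression in HepaRG cells after 48 h chemical exposure (eight concentrations, highest 100 uM), assessed by normalized qRT-PCR with bidirectional fitting to DMSO controls.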

Read-out in test [10]: Thyroid Hormone Responsive (THRSP), THRSP (gene 7069)
In words: LTEA_HepaRG_THRSP: Life Technologies and Expression Analysis (LTEA) Assay for Thyroid Hormone Responsive (THRSP) using HepaRG (AID 2283536). The settings on record: mRNA level, 48 h; actives raise or lower the signal. The procedure, abridged:
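mRNA induction or loss relative to 0.5% DMSO vehicle was fitted bidirectionally across an eight-point curve whose highest exposure was 100 uM. Human HepaRG liver cells received chemicals in duplicate over 48 h before RNA extraction.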

Read-out in test [11]: Cellular tumor antigen p53 (Homo sapiens) (UniProt P04637)
In words: LTEA_HepaRG_TP53: Life Technologies and Expression Analysis (LTEA) Assay for Tumor Protein P53 (TP53) using HepaRG (AID 2283537). The settings on record: mRNA level, 48 h; actives raise or lower the signal. The procedure, abridged: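 HepaRG, 48 h exposure, top 100 uM, half-log 8-point, 0.5% DMSO vehicle, duplicates. Read: TP53 mRNA by TaqMan qRT-PCR, normalised to ACTB/GAPDH/POLR2A; bidirectional fit vs DMSO.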

Read-out in test [12]: UDP glucuronosyltransferase (UGT1A1), UGT1A1 (gene 54658)
In words: LTEA_HepaRG_UGT1A1: Life Technologies and Expression Analysis (LTEA) Assay for UDP glucuronosyltransferase (UGT1A1) using HepaRG (AID 2283538). The settings on record: mRNA level, 48 h; actives raise or lower the signal. An outline of the steps: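 Differentiated human HepaRG cells in serum-free induction medium were exposed in duplicate for 48 h to eight half-log concentrations up to 100 uM in 0.5% DMSO. UGT1A1 mRNA was quantified by TaqMan qRT-PCR, normalized to ACTB, GAPDH and POLR2A, and fitted bidirectionally against DMSO.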

Read-out in test [13]: UDP glucuronosyltransferase (UGT1A6), UGT1A6 (gene 54578)
In words: LTEA_HepaRG_UGT1A6: Life Technologies and Expression Analysis (LTEA) Assay for UDP glucuronosyltransferase (UGT1A6) using HepaRG (AID 2283539). To be noted: mRNA level, 48 h; actives raise or lower the signal. An outline of the steps: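 Measures mRNA change in HepaRG hepatic cells exposed 48 h to chemicals (eight-point, maximum 100 uM, 0.5% DMSO vehicle) in serum-free induction medium. Expression normalized to endogenous controls; DMSO served as negative control and baseline.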

Read-out in test [14]: X-box binding protein 1 (XBP1), XBP1 (gene 7494)
In words: LTEA_HepaRG_XBP1: Life Technologies and Expression Analysis (LTEA) Assay for X-box binding protein 1 (XBP1) using HepaRG (AID 2283540). The settings on record: mRNA level, 48 h; actives raise or lower the signal. An outline of the steps:
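Eight concentrations (half-log, highest 100 uM, 0.5% DMSO) tested in duplicate on HepaRG cells over 48 h in serum-free induction medium; qRT-PCR of XBP1 normalised to ACTB, GAPDH, POLR2A.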

Test [15] in a line: LTEA_HepaRG_LDH_cytotoxicity: Cytotoxicity Assessment in the Life Technologies and Expression Analysis (LTEA) Assay (AID 2283563; active = hit-call score of the fitted dose curve at least 0.9, where 1 is the maximum;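 for AC50: LDH activity released into spent culture medium as a marker of cell death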). The procedure, abridged: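 Spent-medium LDH after 48 h chemical exposure of HepaRG cells in serum-free induction medium; eight concentrations, half-log dilutions from 100 uM, duplicate wells, fitted upward relative to 0.5% DMSO.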
The nature of test [16]: ATG_XTT_Cytotoxicity: Cytotoxicity Assessment in the Attagene TRANS-FACTORIAL HepG2 Assay (AID 2283584; active = hit-call score of the fitted dose curve at least 0.9, where 1 is the maximum). An outline of the steps:
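24 h chemical exposure of reporter-transfected HepG2; XTT signal loss vs DMSO indicates cytotoxicity.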

Test [17] concerns the target Cellular tumor antigen p53 (Homo sapiens) (UniProt P04637). In words: TOX21_p53_BLA_p2_ratio: Tox21 HCT-116 p53 Agonism Beta-lactamase Assay, Ratio, Phase 2 (AID 2283592; active = hit-call score of the fitted dose curve at least 0.9, where 1 is the maximum). The procedure, abridged: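 Human colon HCT116 cells with an inducible p53 beta-lactamase reporter are exposed to test chemicals for 16 h at 37C. Reporter induction is read as the 460/530 nm emission ratio after CCF4-AM loading, normalized to DMSO.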

Read-out in test [18]: Tumor necrosis factor receptor 1 (TNFRSF1A), TNFRSF1A (gene 7132)
In words: LTEA_HepaRG_TNFRSF1A: Life Technologies and Expression Analysis (LTEA) Assay for Tumor necrosis factor receptor 1 (TNFRSF1A) using HepaRG (AID 2283535). To be noted: mRNA level, 48 h; actives raise or lower the signal. The procedure, abridged: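 Assay uses 48 h chemical treatment of differentiated HepaRG monolayers, tested in duplicate at eight concentrations from 100 uM downward in 0.5% DMSO. mRNA is normalized to ACTB, GAPDH and POLR2A, with induction or suppression fitted relative to vehicle.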

The nature of test [19]: TOX21_p53_BLA_p2_viability: Viability Assessment in the Tox21 HCT-116 p53 Agonism Beta-lactamase Assay, Phase 2 (AID 2283591; active = hit-call score of the fitted dose curve at least 0.9, where 1 is the maximum;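 note: compound exposure lasted 16 h at 37 °C; actives lower the ATP signal meaning cytotoxicity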). The procedure, abridged:
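Cytotoxicity readout: CellTiter-Glo ATP luminescence, 30 min at room temperature, after the beta-lactamase read. Cells were HCT116 exposed 16 h at 37C to compounds pin-transferred at 217-fold dilution from DMSO stocks.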

Chain of Nuclear factor erythroid 2-related factor 2 (Homo sapiens) (Q16236 whole entry, looked up): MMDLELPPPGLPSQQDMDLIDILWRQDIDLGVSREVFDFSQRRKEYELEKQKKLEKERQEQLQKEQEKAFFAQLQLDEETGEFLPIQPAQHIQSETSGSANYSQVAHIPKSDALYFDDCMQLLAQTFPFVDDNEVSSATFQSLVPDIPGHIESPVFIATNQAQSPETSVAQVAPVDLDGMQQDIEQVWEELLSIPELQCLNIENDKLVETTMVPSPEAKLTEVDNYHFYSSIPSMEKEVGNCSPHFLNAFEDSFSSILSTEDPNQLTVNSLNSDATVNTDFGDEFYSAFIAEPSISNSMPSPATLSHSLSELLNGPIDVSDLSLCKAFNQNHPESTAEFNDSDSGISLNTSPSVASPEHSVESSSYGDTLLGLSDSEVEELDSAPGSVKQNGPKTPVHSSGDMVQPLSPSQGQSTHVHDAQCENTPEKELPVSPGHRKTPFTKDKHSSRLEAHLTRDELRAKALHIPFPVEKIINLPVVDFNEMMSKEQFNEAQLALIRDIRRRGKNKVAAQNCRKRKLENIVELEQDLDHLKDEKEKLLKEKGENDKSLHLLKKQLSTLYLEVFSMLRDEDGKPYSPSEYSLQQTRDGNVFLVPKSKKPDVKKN
Chain of Cellular tumor antigen p53 (Homo sapiens) (P04637 whole entry, looked up): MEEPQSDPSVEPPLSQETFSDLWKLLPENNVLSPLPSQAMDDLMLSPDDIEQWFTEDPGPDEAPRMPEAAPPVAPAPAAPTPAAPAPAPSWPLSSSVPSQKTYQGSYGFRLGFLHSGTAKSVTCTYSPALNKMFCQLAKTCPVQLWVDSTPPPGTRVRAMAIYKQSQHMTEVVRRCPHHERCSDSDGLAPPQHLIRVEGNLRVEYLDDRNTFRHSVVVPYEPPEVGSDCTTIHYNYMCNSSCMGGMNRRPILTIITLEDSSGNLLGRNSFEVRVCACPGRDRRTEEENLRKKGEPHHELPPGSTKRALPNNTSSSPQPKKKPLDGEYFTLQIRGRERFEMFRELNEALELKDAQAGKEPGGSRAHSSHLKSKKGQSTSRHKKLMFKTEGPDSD
Chain of Signal transducer and activator of transcription 3 (Homo sapiens) (P40763 whole entry, looked up): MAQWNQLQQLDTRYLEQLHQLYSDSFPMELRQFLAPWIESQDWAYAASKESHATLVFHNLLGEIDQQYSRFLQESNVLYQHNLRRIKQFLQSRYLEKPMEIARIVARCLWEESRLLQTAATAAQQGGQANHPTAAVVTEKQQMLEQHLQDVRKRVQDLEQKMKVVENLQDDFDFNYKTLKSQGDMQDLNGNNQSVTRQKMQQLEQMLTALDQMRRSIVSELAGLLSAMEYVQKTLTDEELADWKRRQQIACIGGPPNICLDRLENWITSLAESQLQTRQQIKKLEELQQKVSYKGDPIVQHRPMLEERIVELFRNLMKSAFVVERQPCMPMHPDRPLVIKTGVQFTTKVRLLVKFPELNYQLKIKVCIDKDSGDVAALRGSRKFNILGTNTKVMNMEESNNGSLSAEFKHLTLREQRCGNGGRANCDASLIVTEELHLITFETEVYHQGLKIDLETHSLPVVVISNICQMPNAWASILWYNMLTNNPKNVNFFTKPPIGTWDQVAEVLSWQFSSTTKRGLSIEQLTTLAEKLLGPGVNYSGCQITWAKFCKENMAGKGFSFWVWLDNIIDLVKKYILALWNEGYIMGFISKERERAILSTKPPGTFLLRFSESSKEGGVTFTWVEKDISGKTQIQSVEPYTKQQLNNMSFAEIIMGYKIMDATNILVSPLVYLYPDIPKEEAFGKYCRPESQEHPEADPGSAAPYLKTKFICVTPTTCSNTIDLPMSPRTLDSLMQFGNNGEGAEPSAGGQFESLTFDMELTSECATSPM

Turning to `COc1ccc(O)c(C(C)(C)C)c1`, the call in test [1], in [2], in [3], in test [4], in test [5] and in test [6] was inactive. For the same compound, the outcome was “inactive” in [7]; “inactive” in test [8]; “inactive” in [9]; “inactive” with TIMP1, TIMP1 (gene 7076); “inactive” in test [10]; “inactive” in test [11]. Besides, the outcome in test [12], in [13], in [14], in [15], in test [16] and in test [17] was inactive.

For `Cc1ccc(O)c(C)c1`, the result in test [2], in [3], in [4], in test [5], in test [6] and in test [7] was inactive. In addition, the outcome is “inactive” in test [8]; “inactive” in test [9]; “inactive” with TIMP1, TIMP1 (gene 7076); “inactive” in test [18]; “inactive” in test [10]; “inactive” in test [11]. Besides, the call in test [12], in test [13], in test [14], in [15], in [19] and in [17] was inactive.

Take `CC(c1ccc(O)cc1)(c1ccc(O)cc1)c1ccc(O)cc1`: the AC50 is 70.9 µM (active) in test [1]; 73.9 µM (active) in test [3]; 50 µM (active) in test [4]; 90.9 µM (active) in [5]; 84 µM (active) in test [7]; 85.3 µM (active) with TIMP1, TIMP1 (gene 7076). In addition, the AC50 in test [10] was 23.9 µM (active); in [12] it was 68.9 µM (active); in test [13], 75.2 µM (active); in [15], 76.5 µM (active); in test [19], 33.4 µM (active); in test [17], 62.8 µM (active). In addition, the call in test [2], in test [6], in test [8], in [9], in test [18] and in test [14] was inactive. In addition, in [16], the compound was called inactive.
